Screens deposited in PubChem by National Center for Advancing Translational Sciences (NCATS).
Hits are enriched below; roughly 4.5% of the tested compounds scored in any of these assays.
ERK AVP block – vasopressin-driven ERK pathway inhibition; HEK293-V1b, vasopressin-stimulated pERK AlphaScreen; Potency, µM (top dose mostly 57.5 µM), most hits filed as inhibitors; 0.99% of 72,000 active; also: nearly all actives have a fitted effect of over 55% in size
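Phosphorylated ERK1/2 detected via AlphaScreen bead proximity in lysates of V1b-expressing HEK293 cells given 25 nM vasopressin for 5 min after 30 min compound exposure (37 °C). AC50 from Hill equation; basal DMSO 0%, vasopressin 100%.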
Caspase-7 inhib – caspase-7 (human) inhibition, allosteric or competitive. recombinant caspase-7, Ac-DEVD-AFC fluorescence rate. Potency, µM (series often up to 57.5 µM), hits mostly inhibitors. 0.02% of 75,000 active; active = well fitted inhibition curve with a large enough effect in the main read-out, with a control signal flat, not every such curve was filed as active; inconclusive = small, poorly fitted or top-dose-only effect, or a change in a side signal
HEK293 cAMP cs – counter-screen for TSHR agonists: cAMP increase in parental HEK293; parental HEK293 CNG cAMP sensor, membrane potential fluorescence; Potency, µM (doses to about 57.1 µM), actives largely listed as activators; 2.5% of 73,000 active; also: nearly all actives have a fitted effect of over 55% in size
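Counterscreen for endogenous-receptor signalling: CNG-channel HEK 293 cells report cAMP rise by membrane depolarization. After 60 min dye equilibration with 100 uM RO 20-1724, compounds incubated 30 min before bottom-read fluorescence at 590 nm.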
Casp1 inh – caspase-1 (human) inhibition, allosteric or competitive; AID 900; Potency, µM (series often up to 57.5 µM), hits mostly inhibitors; 0.03% of 75,000 active; Caspase-1 enzyme, Ac-WEHD-AFC fluorogenic rate
GBA activity – human lysosomal glucosylceramidase modulation. 1.1% of 48,000 active. Potency, µM. purified enzyme, resorufin glucoside fluorescence (screen aimed at inhibitors), 20 min. P04062; in the data active = potency below about 15 µM; inconclusive = mostly about 16 µM to 33 µM;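 also: the screen sought inhibitors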
Target sequence (P04062 whole entry, looked up): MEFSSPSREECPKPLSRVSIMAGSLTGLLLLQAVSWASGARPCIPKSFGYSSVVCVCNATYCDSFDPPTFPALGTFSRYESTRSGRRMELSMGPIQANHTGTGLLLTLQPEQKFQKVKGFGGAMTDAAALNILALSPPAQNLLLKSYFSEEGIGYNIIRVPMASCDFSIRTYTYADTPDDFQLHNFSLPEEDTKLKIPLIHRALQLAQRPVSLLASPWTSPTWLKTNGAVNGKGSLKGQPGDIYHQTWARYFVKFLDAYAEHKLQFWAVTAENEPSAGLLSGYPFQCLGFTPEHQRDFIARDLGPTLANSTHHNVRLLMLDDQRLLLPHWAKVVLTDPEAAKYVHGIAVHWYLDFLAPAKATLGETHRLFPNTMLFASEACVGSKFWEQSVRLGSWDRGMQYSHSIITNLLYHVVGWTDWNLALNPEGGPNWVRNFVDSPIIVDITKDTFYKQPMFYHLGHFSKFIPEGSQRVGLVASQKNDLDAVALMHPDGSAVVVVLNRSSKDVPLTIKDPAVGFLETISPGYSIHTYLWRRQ
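Wild-type enzyme at 0.2 nM final in 50mM citric acid/KH2PO4, 10mM sodium taurocholate, 0.01% tween-20, pH 5.9, with resorufin beta-D-glucopyranoside at 30 uM final. Compounds titrated, 20 min at RT, red fluorescence read; AC50 from titration.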
TSHR ag – TSH receptor (human) agonism. P16473. HEK293-CNG-TSHR cells (CNG channel as cAMP sensor), membrane potential dye, cAMP. Potency, µM (top dose mostly 57.1 µM), actives largely listed as activators. 0.48% of 73,000 active; active = well fitted activation curve with a large enough effect in the main read-out, with a control signal flat, not every such curve was filed as active; inconclusive = small, poorly fitted or top-dose-only effect, or a change in a side signal; inactive = no such curve, though single readings can be large or run the other way; reference of the percent scale not stated here;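 also: the control signal comes from parental cells without the receptor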
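HEK 293 cells stably expressing TSHR and a modified CNG channel, with CNG-only parental cells as counterscreen, were preloaded 60 min at room temperature with membrane potential dye containing 100 uM RO 20-1724. Compound exposure was 30 min, and depolarization was read as fluorescence at 590 nm.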
Numbers stand for hits; i = inactive; ? = inconclusive; nt = not tested or not shown; [ ] = dose if it differs, or a comment. Unless noted, calls follow the shape of the dose curve; as a rule, active = well fitted curve in the direction sought with a large enough effect; inconclusive = small, poorly fitted or top-dose-only effect, or another doubt; inactive = no such curve, though single readings can be large; an effect the other way counts as inactive or inconclusive.

SMILES	ERK AVP block	Caspase-7 inhib	HEK293 cAMP cs	Casp1 inh	GBA activity	TSHR ag
Cc1cc(C)nc(-n2nc(C)cc2NC(=O)CN2CCc3ccccc3C2)n1	i	i	25µM	i	i	?
COC(=O)[C@@]1(Cc2ccccc2)[C@H]2c3cc(C(=O)N(C)C)n(CCF)c3C[C@H]2CN1C(=O)c1ccccc1	i	i	25µM	i	nt	?
CCc1nnc(NC(=O)CSc2nnc(-c3ccccc3O)n2-c2ccc(C)cc2C)s1	i	i	20µM	i	i	?
CC1(C)S[C@@H]2[C@H](NC(=O)[C@@H](N)c3ccc(O)cc3)C(=O)N2[C@H]1C(=O)O	i	i	i	i	nt	i
COc1ccc(CNc2ncnc3ccc(-c4ccc(C(=O)N(C)C)cc4)cc23)c(OC)c1	?	i	i	i	nt	i
CC(=O)Nc1ccc(S(=O)(=O)NCCc2cc3c(C)ccc(C)c3[nH]c2=O)cc1	nt	i	25µM	i	nt	?
COC(=O)NC(c1ccco1)[C@@]1(C(=O)OC)CCCC1=O (stereo not given in full)	i[11.5 µM]	i[11.5 µM]	i[11.4 µM]	i[11.5 µM]	nt	i[11.4 µM]
CC(C)CN=C(N)N=C(N)N	i[11.5 µM]	i[11.5 µM]	i[11.4 µM]	i[11.5 µM]	nt	i[11.4 µM]
CCc1nnc(NC(=O)c2ccc(-c3cccc(C(F)(F)F)c3)o2)s1	i	i	i	i	1.8	i
CCc1nnc2c3cnn(-c4ccc(C)c(C)c4)c3ncn12	i	i	i	i	0.21	i
COc1ccc(C(c2nnnn2Cc2ccccc2)N2CCN(C(=O)c3ccco3)CC2)cc1 (stereo not given)	i	i	?	i	i	?
Cc1ccc(N(CC(=O)Nc2ccc3c(c2)OCCO3)S(=O)(=O)c2c(C)noc2C)cc1	i	i	i	i	?	i
Cc1ccccc1C(=O)N1CCCN(C(=O)c2ccccc2C)CC1	i	i	i	i	i	i
COc1cc2c(cc1OC)-c1cc(NC3CCCCCC3)nc(=O)n1CC2	?	i	i	i	i	10µM
COc1ccc(C(=O)N2CCN=C2SCc2cccnc2)cc1OC	i	i	i	i	nt	i
CCC(=O)Nc1cccc(-c2cn3ccsc3n2)c1	i	i	i	i	i	i
CCOC(=O)c1ccccc1NC(=O)CSc1nnc(Cc2cccn2C)n1-c1ccc(C)cc1	i	i	31.6µM	i	nt	?
Cc1ccc(C(=O)NCc2nnc(SCC(=O)Nc3sc4c(c3C#N)CCCC4)n2C)cc1	i	i	i	i	i	i
COc1cccc(-c2cc(NCc3ccccc3)ncn2)c1	5µM	i	?	i	nt	?
CCOC(=O)c1cnc(SCC(=O)c2ccccc2)nc1N	i	i	i	i	nt	i
COC(=O)[C@@]1(Cc2ccccc2)[C@H]2c3cc(C(=O)N(C)C)n(CCO)c3C[C@H]2CN1C(=O)c1ccccc1	i	i	i	i	nt	i
C#CCn1cnc2c(cnn2-c2ccc(C)c(C)c2)c1=O	i	i	i	i	15	i
CCOc1ccc(C2C=C(c3ccccc3)Nc3nnnn32)cc1 (stereo not given)	i	?	?	nt	3.74	?
COCCNc1nc(C)nc2c1nc(-c1ccccc1)n2CCN1CCCCC1	i	i	?	i	nt	?
CCOc1cccc(-c2cc(C(=O)N/N=C/c3cccc(OC)c3O)[nH]n2)c1	nt	i	i	i	nt	nt
SMILES	ERK AVP block	Caspase-7 inhib	HEK293 cAMP cs	Casp1 inh	GBA activity	TSHR ag
Cc1ccc(Cn2c(SCC(C)C)nc3c2c(=O)n(C)c(=O)n3C)cc1	i	i	25.1µM	i	i	?
COC(=O)CNC(=O)C1(C)C=CC2(CCCCC2)N1C(C)=O (stereo not given)	i	i	i	i	nt	i
CCOc1ccc(Br)cc1-c1noc(-c2cccs2)n1	i	i	i	i	nt	25µM
Cc1ccc(-c2csc3ncn(/N=C/N(C)C)c(=O)c23)o1	i	i	i	i	i	i
Cc1ccc(NC(=O)CN(c2cc(C)cc(C)c2)S(=O)(=O)c2c(C)noc2C)nc1	i	i	20µM	i	nt	?
N#Cc1ccccc1NC(=O)c1ccccc1OCC(=O)NCc1ccco1	i	i	i	i	i	nt
COC(=O)[C@@]1(Cc2ccc(F)cc2)[C@H]2c3cc(C(=O)N(C)C)n(Cc4cc(C)n(C)n4)c3C[C@H]2CN1C(=O)c1ccccc1	i	i	?	i	nt	?
O=C(NC1CCCCC1)C1CCN(S(=O)(=O)N2CCCCCC2)CC1	i	i	i	i	i	i
O=C(O)c1ccc(NS(=O)(=O)c2cccc3ccccc23)cc1	nt	i	?	i	nt	?
O=C(CN1CCN(C2CCCCC2)CC1)Nc1ccccc1-c1ccccc1	i	i	15.8µM	i	i	?
CC(C)(C)n1nnnc1C(c1ccccc1)N1CCc2ccccc2C1 (stereo not given)	i	i	?	i	i	?
CCc1nc(N2CCCC(C)C2)c2oc3ccccc3c2n1 (stereo not given)	i	i	15.8µM	i	i	?
Clc1cccc(Cl)c1C(Nc1nncs1)Nc1nncs1	i[11.5 µM]	i[11.5 µM]	i[11.4 µM]	i[11.5 µM]	nt	i[11.4 µM]
CCC(C(=O)Nc1cc(C)nn1-c1nc(C)cc(C)n1)c1ccccc1 (stereo not given)	?	i	16µM	i	i	?
CCn1cc(C2=NOC(C(=O)Nc3ccc4c(c3)OCO4)C2)c(C)n1 (stereo not given)	nt	i	1µM	i	nt	?
Cc1nc2cnc(N3CCOCC3)nc2n(Cc2cccs2)c1=O	i	i	i	i	nt	i
CNCC[C@@H](Oc1ccccc1C)c1ccccc1	i	i	31.6µM	i	nt	?
Cc1[nH]nc2c1-c1nc3ccccc3nc1C(C)(C)C2	13µM	i	i	i	i	i
COCC(=O)O	i	i	?	i	nt	?
CN1CCc2cc(Cl)c(O)cc2[C@@H](c2ccccc2)C1	i	i	25µM	i	nt	?
S=C1NCN2CCN(CC2)CNC(=S)C(=S)NCN2CCN(CC2)CNC1=S	i[11.5 µM]	i[11.5 µM]	i[11.4 µM]	i[11.5 µM]	nt	i[11.4 µM]
COC(=O)[C@@]1(Cc2ccc(F)cc2)[C@H]2c3cc(C(=O)N4CCCC4)n(Cc4cc(C)n(C)n4)c3C[C@H]2CN1C(=O)c1ccccc1	i	i	16µM	i	nt	?
CC(NC(=O)c1cc(-c2ccc(O)cc2)on1)c1ccccc1 (stereo not given)	i	i	i	i	nt	nt
COC(=O)[C@@]1(Cc2ccc(F)cc2)[C@H]2c3cc(C(=O)N4CCCC4)n(Cc4ccc(C)c(F)c4F)c3C[C@H]2CN1C(=O)c1ccccc1	i	i	?	i	nt	?
COc1cc2c(cc1OC)-c1cc(OCc3cccnc3)nc(=O)n1CC2	13µM	i	i	i	i	i
